The panel holds about 83,000 compounds, 20% with a hit somewhere; the sample as a whole holds those more often.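 In brief: 96-well plates, 48 h treatment, single concentration, percent growth endpoint.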 The source made the active and inactive calls. How the source made its calls: active means growth percent below 10; inactive means the rest.
How the values were obtained:
Test in all cases: NCI-60 one-dose screen, 48 h (100 = growth as untreated, 0 = no growth, -100 = all killed)
Details in all cases: 10 µM unless noted
[1] = test system: SK-MEL-2 melanoma
[2] = test system: EKVX NSCLC
[3] = test system: SN12C renal
[4] = test system: UO-31 renal
[5] = test system: TK-10 renal
[6] = test system: ACHN renal
[7] = test system: CAKI-1 renal
[8] = test system: A498 renal
[9] = test system: CCRF-CEM leukemia
[10] = test system: MOLT-4 leukemia
[11] = test system: SR leukemia
[12] = test system: RPMI-8226 leukemia
[13] = test system: OVCAR-8 ovarian
[14] = test system: OVCAR-5 ovarian
[15] = test system: OVCAR-4 ovarian
[16] = test system: SK-OV-3 ovarian
[17] = test system: IGROV1 ovarian
[18] = test system: OVCAR-3 ovarian
[19] = test system: HS 578T breast
[20] = test system: NCI/ADR-RES ovarian

Measured: growth

COc1ccc(C(=O)c2cc3c(N)c(C(=O)Nc4cccc(Cl)c4)sc3nc2C)cc1
inactive: [1] 39.8% | [2] 39.4% | [3] 42.7% | [4] 42.7% | [5] 49.9% | [6] 49.3% | [7] 44.1% | [10] 20.2% | [13] 27.1% | [14] 49.3% | [15] 49.5% | [16] 44% | [17] 47.9% | [19] 18.5%
active: [8] -0.876% | [9] 8.14% | [11] -18.2% | [12] 9.77% | [18] 0.514% | [20] 8.84%

C[C@]12C[C@H]1CC[C@]1(C)[C@@H]2CC[C@@]23C[C@H](CC[C@H]21)[C@@](O)(CO)C3
inactive: [1] 104% | [2] 74.8% | [3] 92% | [4] 84% | [5] 100% | [6] 107% | [7] 85.9% | [8] 92.9% | [9] 86.4% | [10] 96% | [11] 63.3% | [12] 95% | [13] 102% | [14] 92.9% | [15] 110% | [16] 113% | [17] 104% | [18] 111% | [19] 99.6% | [20] 97.7%

O=C(CN1CCOCC1)Nc1ccc2ncnc(Nc3ccc(Oc4cccc(C(F)(F)F)c4)c(Cl)c3)c2c1
inactive: [1] 75.9% | [2] 22% | [3] 38.4% | [4] 22.5% | [5] 38.4% | [6] 19% | [7] 33.8% | [8] 10.1% | [9] 58.4% | [10] 37.5% | [11] 61.5% | [12] 51.5% | [13] 49.8% | [14] 64.3% | [15] 55% | [16] 16% | [18] 33.8% | [19] 70.8% | [20] 42.3%
active: [17] 9.01%

CCCc1cc2c(cc1Br)OCO2
inactive: [1] 98% | [2] 94.4% | [3] 97.3% | [4] 95% | [5] 100% | [6] 105% | [7] 104% | [8] 98.6% | [9] 96.5% | [10] 110% | [11] 111% | [12] 113% | [13] 96.1% | [14] 96.5% | [15] 114% | [16] 103% | [17] 111% | [18] 113% | [19] 99.8% | [20] 98.5%

Clc1cc(Cl)cc(N2N=C(c3cccc(Nc4ccncc4)c3)CC2c2ccccc2)c1 (stereo not drawn)
inactive: [1] 97.1% | [2] 87.6% | [3] 71.4% | [4] 62% | [5] 89.9% | [6] 14.9% | [7] 27% | [8] 103% | [9] 28.3% | [12] 28.5% | [14] 80.4% | [15] 55.7% | [16] 84.7% | [17] 39.5% | [18] 67.4% | [19] 80.2%
active: [10] 2.51% | [11] 5.16% | [13] 2.42%

Cc1ccc(C(c2c(O)c3cc(Br)ccc3[nH]c2=O)c2c(O)c3cc(Br)ccc3[nH]c2=O)cc1
inactive: [1] 90.2% | [2] 71.2% | [3] 94.5% | [4] 59.5% | [5] 106% | [6] 73.5% | [7] 76.5% | [8] 79.6% | [9] 80.3% | [10] 66.6% | [11] 97.3% | [12] 73.2% | [13] 96% | [14] 104% | [15] 81.7% | [16] 86.1% | [17] 89.6% | [18] 86.7% | [19] 82.4% | [20] 101%

COc1ccc(-c2nc(N/N=C/c3cccc(Br)c3)nc(N3CCOCC3)c2C#N)cc1
active: [11] -21.3%
inactive: [1] 80.1% | [2] 90.2% | [3] 89.4% | [4] 43.5% | [5] 90.8% | [6] 54.6% | [7] 59.6% | [8] 45.1% | [9] 35.6% | [10] 46.9% | [12] 35.8% | [13] 69.9% | [14] 111% | [15] 81.2% | [16] 97.1% | [17] 89.1% | [18] 74.6% | [19] 68%

O=C(NCCc1ccccn1)OCc1nc2nc(Cl)nc(N3CCOCC3)c2[nH]1
inactive: [2] 72.4% | [3] 28.6% | [4] 31.8% | [14] 69.9% | [15] 28.6% | [16] 30.1% | [17] 23.9% | [19] 16.5% | [20] 16.6%
active: [1] -16% | [5] -29.4% | [6] -94.9% | [7] 7.47% | [8] -9.02% | [9] 0.909% | [10] 4.05% | [11] -23.3% | [12] -23.8% | [13] -0.399% | [18] -79.5%

Cc1ccc2[nH]c(=O)cc(-n3nncc3COc3ccc(C=O)cc3)c2c1
inactive: [1] 101% | [2] 103% | [3] 106% | [4] 62.9% | [5] 109% | [6] 98.9% | [7] 87.8% | [8] 117% | [9] 97.9% | [10] 108% | [11] 102% | [12] 102% | [13] 107% | [14] 101% | [15] 104% | [16] 107% | [17] 106% | [18] 102% | [19] 96.7% | [20] 109%

CCc1nc(C)cn1C(=O)OCc1nc2nc(Cl)nc(N3CCOCC3)c2[nH]1
inactive: [2] 48.2% | [8] 22.1% | [16] 70%
active: [1] -90.9% | [3] -21.3% | [4] -100% | [5] -91.5% | [6] -100% | [7] -80% | [9] -5.27% | [10] 6.91% | [11] -16.1% | [12] -33.1% | [13] -13.7% | [14] -48.9% | [15] -33.9% | [17] -48.1% | [18] -80.9% | [19] -6.6% | [20] 2.83%

Cc1ccc2[nH]c(=S)n(-c3ccc(S(=O)(=O)Nc4ccc(Cl)nn4)cc3)c(=O)c2c1
inactive: [1] 106% | [2] 97.8% | [3] 96.9% | [4] 85.2% | [5] 100% | [6] 104% | [7] 90.6% | [8] 92.1% | [9] 100% | [10] 100% | [11] 94.2% | [12] 103% | [13] 97.7% | [14] 103% | [15] 110% | [16] 108% | [17] 105% | [18] 108% | [19] 94.4% | [20] 103%

CCC(C)N(CCNc1cc(OC)cc2cccnc12)CCC(C)C (stereo not drawn)
inactive: [1] 90% | [2] 92.2% | [3] 93.5% | [4] 77.8% | [5] 96.7% | [6] 75.2% | [7] 90.8% | [8] 72.9% | [9] 109% | [10] 83.9% | [11] 51.8% | [12] 94.1% | [13] 86.6% | [14] 102% | [15] 26% | [16] 68.3% | [17] 66.4% | [18] 64% | [19] 82.9% | [20] 85.5%

Nc1ncc(C#Cc2cncc(NC(=O)c3cccc(C(F)(F)F)c3)c2)c2cccnc12
inactive: [2] 81.6% | [3] 50.4% | [4] 33.7% | [5] 84.8% | [6] 55.1% | [7] 68.6% | [8] 62.8% | [9] 48.5% | [10] 36.8% | [11] 37.7% | [12] 60.7% | [13] 47.5% | [14] 52.9% | [15] 25.6% | [16] 67.3% | [17] 40.4% | [18] 84.6% | [19] 27% | [20] 66.1%
active: [1] 5.81%

Cc1c([N+](=O)[O-])cc(C(C)(C)C)cc1[N+](=O)[O-]
inactive: [1] 71.5% | [2] 98.6% | [3] 99.7% | [4] 98.7% | [5] 102% | [6] 104% | [7] 98% | [8] 93.8% | [9] 106% | [10] 95.9% | [11] 106% | [12] 112% | [13] 98.6% | [14] 91.1% | [15] 115% | [16] 92.3% | [17] 112% | [18] 101% | [19] 99.5% | [20] 103%

O=C(Nc1sc2c(c1C(=O)O)CCCC2)c1cccc(C(F)(F)F)c1
inactive: [1] 98.6% | [2] 93.7% | [3] 95.6% | [4] 85.8% | [5] 105% | [6] 87.9% | [7] 91.1% | [8] 95.2% | [9] 85.3% | [10] 96.9% | [11] 115% | [12] 80.9% | [13] 94.6% | [14] 98.5% | [15] 86.2% | [16] 83.8% | [17] 96.3% | [18] 94.3% | [19] 98.2% | [20] 93.3%

Reference: PubChem BioAssay (NCI)
